TbPYK inhibitor = qHTS of Trypanosoma Brucei Inhibitors. pyruvate kinase (Trypanosoma brucei), Q57TT1. TbPYK enzyme, Kinase-Glo Plus ATP luminescence, 45 min. Potency, µM (highest dose often 76.8 µM), usual class: inhibitors. 0.12% of 410,000 active. AID 624173, 2012; further: nearly all actives have a fitted effect of over 50% in size
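Enzyme and substrate buffer are dispensed first and compound is pin-transferred. ADP at 130 uM final then starts the reaction, which runs 45 min at room temperature. Detection reagent is added for 10 min before luminescence is imaged.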
LmPK inhibitor = qHTS Assay for Inhibitors of Leishmania Mexicana Pyruvate Kinase (LmPK). 0.37% of 290,000 active. purified LmPK, Kinase-Glo ATP luminescence, 1 h. Potency, µM (titrated, usually from 57.5 µM), most hits filed as inhibitors. AID 1721, 2009
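Pyruvate kinase activity monitored as ATP production (luciferase luminescence). Conditions: 0.1 nM enzyme, 0.5 mM PEP, 0.1 mM ADP, 1 h, RT; normalized against uninhibited and no-enzyme wells.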
Cycloheximide cs = Cycloheximide Counterscreen for Small Molecule Inhibitors of Shiga Toxin; cell reporter, cycloheximide protein synthesis inhibition counterscreen; max response, %; 12% of 300,000 active; AID 2314, 2010; in the data active means max response mostly above about 13%, no sharp cut-off; inactive means mostly below about 14%; further: read at 38.3 µM for the half of the compounds with a filed dose
FBPA Giardia inh = qHTS Assay for Inhibitors of Fructose-1,6-bisphosphate Aldolase from Giardia Lamblia; A8B2U2; purified Giardia FBPA; Potency, µM (titrated, usually from 59.6 µM), hits mostly inhibitors; 0.71% of 290,000 active; AID 2451, 2010; further: nearly all actives have a fitted effect of over 55% in size
Target sequence (A8B2U2 whole entry, looked up): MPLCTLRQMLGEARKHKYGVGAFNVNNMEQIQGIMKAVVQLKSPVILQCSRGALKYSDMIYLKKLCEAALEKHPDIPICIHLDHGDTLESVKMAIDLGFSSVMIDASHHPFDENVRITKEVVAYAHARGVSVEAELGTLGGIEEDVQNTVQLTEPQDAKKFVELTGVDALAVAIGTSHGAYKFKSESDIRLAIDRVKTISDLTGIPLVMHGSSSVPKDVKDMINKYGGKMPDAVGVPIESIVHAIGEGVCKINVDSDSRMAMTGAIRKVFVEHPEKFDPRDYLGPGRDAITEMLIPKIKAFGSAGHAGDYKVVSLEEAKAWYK
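40 nM FBPA preincubated 10 min at RT with compound (up to 57.5 uM final), then substrate plus GAPDH/TPI/NAD/arsenate coupling and diaphorase/resazurin added. Fluorescence read after 20 min at RT, 525/598 nm.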
Sm TGR inh = qHTS Assay for the Inhibitors of Schistosoma Mansoni Peroxiredoxins. purified TGR, DTNB reduction, TNB absorbance 405 nm. Potency, µM (top dose mostly 114 µM), actives largely listed as inhibitors. 3% of 360,000 active. AID 485364, 2010; further: nearly all actives have a fitted effect of over 60% in size
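First, TGR (20 nM dispensed) and NADPH were mixed with compound. Second, a 15 min room-temperature incubation followed. Third, further NADPH and then DTNB were added to start the reaction. Finally, TNB absorbance was monitored kinetically.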
Shiga inhibitor = A qHTS for Small Molecule Inhibitors of Shiga Toxin | Vero cells, Shiga toxin protein synthesis inhibition reporter | inhibition, % at 38.7 µM | 9.2% of 290,000 active; in the data active means inhibition mostly above about 28%, no sharp cut-off; inactive means mostly below about 43%
Of the large screens only hits and unclear results are named; the others gave an inactive call. The sample as a whole holds a higher share of hits than the screen did. Unless noted, the call rests on the fitted dose curve; in most records, active means well fitted curve in the direction sought with a large enough effect; inconclusive means small, poorly fitted or top-dose-only effect, or another doubt; inactive means no such curve, though single readings can be large; an effect the other way counts as inactive or inconclusive.

O=C(/C=C/c1ccco1)Nc1nnc(-c2ccco2)s1	Cycloheximide cs 14.4
CCOC(=O)c1cc(C)n(CC2CCC(C(=O)Nc3ccc(OCC)cc3)CC2)c1C (centres undefined)	none (no result: LmPK inhibitor, Cycloheximide cs, FBPA Giardia inh, Shiga inhibitor)
CNc1ccccc1C(=O)OCC(=O)N1CCc2ccccc2C1	none (no result: LmPK inhibitor, Cycloheximide cs, FBPA Giardia inh, Sm TGR inh, Shiga inhibitor)
Cc1ccc(N(CCC#N)C(=O)COC(=O)c2cc(C)oc2C)cc1	none (no result: LmPK inhibitor, Cycloheximide cs, FBPA Giardia inh, Shiga inhibitor)
CCCCCCCCCCCCCCOc1ccc(C(=O)O)o1	none (no result: TbPYK inhibitor, LmPK inhibitor, Sm TGR inh)
COc1ccccc1-c1nnc2n(CCc3ccccc3)c(=O)c3ccccc3n12	none (no result: LmPK inhibitor, Cycloheximide cs, FBPA Giardia inh, Shiga inhibitor)
CSc1ncnc2c1ncn2CCCNCCCN1CCCC1=O	none (no result: LmPK inhibitor, Cycloheximide cs, FBPA Giardia inh, Sm TGR inh, Shiga inhibitor)
CN1CCN(C(=S)NC(=O)/C=C/c2cccc3ccccc23)CC1	Sm TGR inh inconclusive
CCN(CC)C(=O)COc1ccc(/C(C)=N/NC(=O)c2ccccc2O)cc1	Cycloheximide cs 28
CC(=O)c1cccc(NC(=S)NCc2ccco2)c1	Sm TGR inh inconclusive
O=C(Nc1ccc(/C=C/c2nc3ccccc3o2)cc1)c1c(F)cccc1F	Cycloheximide cs 28, Shiga inhibitor active
CC1=C(C(=O)O)N2C(=O)[C@@H](NC(=O)[C@@H](N)c3ccc(O)cc3)[C@@H]2SC1	none (no result: LmPK inhibitor, Cycloheximide cs, Sm TGR inh, Shiga inhibitor)
CSc1ccccc1-c1nnc(-c2ccc(Cl)c(Cl)c2)o1	none
NC(Cc1ccc(C(F)(F)F)cc1)c1csc(Nc2cc(NCc3ccco3)ncn2)n1 (centres undefined)	none (no result: LmPK inhibitor, Cycloheximide cs, FBPA Giardia inh, Sm TGR inh, Shiga inhibitor)
O=C(COc1ccc(Br)cc1Br)NC1CCS(=O)(=O)C1 (centres undefined)	none (no result: LmPK inhibitor, Cycloheximide cs, FBPA Giardia inh, Shiga inhibitor)
c1ccc(-c2nnc3sc(-c4csc5c4CCCC5)nn23)cc1	Cycloheximide cs 13
CCOC(=O)N1CCN(C(=O)C[C@@H]2C[C@@]3(C(=O)OCC)CCC=C3N(Cc3ccc(Cl)cc3Cl)C2=O)CC1	none (no result: LmPK inhibitor, Cycloheximide cs, FBPA Giardia inh, Sm TGR inh, Shiga inhibitor)
O=C(Nc1ccccc1Cl)Nc1ccnn1C1CCN(C(=O)C2CCOC2)CC1 (centres undefined)	none (no result: LmPK inhibitor, Cycloheximide cs, FBPA Giardia inh, Sm TGR inh, Shiga inhibitor)
O=C(CCC1N=C2c3ccccc3N=C(SCC(=O)Nc3ccc(F)cc3)N2C1=O)NCc1ccco1 (centres undefined)	none (no result: LmPK inhibitor, Cycloheximide cs, FBPA Giardia inh, Shiga inhibitor)
Nc1c2c(nc3sc4c(c13)CCCC4)-c1ccccc1CC2	Cycloheximide cs 50, Shiga inhibitor 97
CCOC(=O)C1=C(Cc2ccc(Cl)cc2)C(=O)c2ccccc2C1=O	TbPYK inhibitor inconclusive, LmPK inhibitor inconclusive, FBPA Giardia inh 2.51µM, Sm TGR inh 3.55µM
CCOc1ccc(NC(=O)CN2CCN(CC(=O)c3ccc(OCC)cc3)CC2)cc1	Sm TGR inh 22µM
O=C(Nc1nnc(CC2=CCCCC2)s1)c1cccs1	Cycloheximide cs 30, Shiga inhibitor 100
Cc1ccc(C(=O)NCc2ccc3c(c2)OCO3)cc1S(=O)(=O)N1CCCCC1	none
COc1ccc(CCn2c(Br)nc3c2c(=O)[nH]c(=O)n3C)cc1	none
CN(Cc1ccccc1)C(=O)COc1ccc(C(C)(C)C)cc1	Cycloheximide cs 27, Shiga inhibitor 57
Cc1ccc(SCc2cn3ccccc3n2)cc1	Cycloheximide cs 32.2, Shiga inhibitor 66.4
Cc1ccc(-c2cc(C(=O)NCCc3ccccc3)c3ccccc3n2)cc1C	none (no result: LmPK inhibitor, Cycloheximide cs, FBPA Giardia inh, Shiga inhibitor)
COC(=O)c1ccc(-n2c(C)cc(C(=O)COC(=O)CC3Sc4ccccc4NC3=O)c2C)cc1 (centres undefined)	Cycloheximide cs 20.7, Shiga inhibitor 26.0
CN(C)C=C1C(=O)c2ccccc2C1=O	Cycloheximide cs 27, Shiga inhibitor 65
CSc1ccc(CNCCCSc2ncccn2)cc1	FBPA Giardia inh inconclusive
O=C(Nc1ccc(Cl)cc1)[C@@H]1[C@@H]2C(=O)N(c3ccc(Cl)cc3)C(=O)[C@@H]2[C@H]2C=CC=NN21	TbPYK inhibitor inconclusive, Sm TGR inh 50.1µM
CCN(CC)S(=O)(=O)c1ccc(OC)c(NC(=O)/C=C/c2ccco2)c1	TbPYK inhibitor inconclusive, Sm TGR inh 3.16µM
COc1ccc(S[C@@H](CCN2CC[C@H](C)CCC2=O)c2ccccc2)cc1	Sm TGR inh 39.8µM (no result: LmPK inhibitor, Cycloheximide cs, FBPA Giardia inh, Shiga inhibitor)
CCOc1ccc(/C=C/C(=O)Nc2ccc(OC)cc2[N+](=O)[O-])cc1	none (no result: FBPA Giardia inh)
O=C(Cc1ccc(F)cc1)NCCc1csc(-c2ccc(C(F)(F)F)cc2)n1	none (no result: LmPK inhibitor, Cycloheximide cs, FBPA Giardia inh, Shiga inhibitor)
C/C(=N\NC(=O)OC(C)(C)C)c1cccc([N+](=O)[O-])c1	Shiga inhibitor 29
C/C(=N\Nc1ncc(Br)cn1)c1cccc([N+](=O)[O-])c1	Cycloheximide cs 26
COc1ccc(NC(=O)Cn2c(=O)n(-c3ccc(C)cc3)c(=O)c3c2c2cc(C)ccc2n3C)cc1	none (no result: LmPK inhibitor, Cycloheximide cs, FBPA Giardia inh, Shiga inhibitor)
Cc1ccc2oc(Nc3nc(C)c(C)c(C)n3)nc2c1	Cycloheximide cs 37, Shiga inhibitor 88
O=S(=O)(c1ccc(Cl)cc1)c1nc(-c2cccc(Br)c2)oc1NCc1ccccc1	none (no result: LmPK inhibitor, Cycloheximide cs, FBPA Giardia inh, Shiga inhibitor)
COc1ccc2cc(-c3ccccc3)ncc2c1	Cycloheximide cs 42, Shiga inhibitor 85
Cc1ccc2onc(CC(=O)N(C)c3ccccc3)c2c1	none (no result: LmPK inhibitor, Cycloheximide cs, FBPA Giardia inh, Shiga inhibitor)
O=C(NCCCCNC(=O)c1ccccc1Cl)c1ccccc1Cl	none
Cc1cc(NC(=O)c2ccccc2Oc2ccccc2)no1	none
CCCCOC(=O)c1ccc(Nc2nc3ccccc3c3nnc(C)n23)cc1	none (no result: LmPK inhibitor, Cycloheximide cs, FBPA Giardia inh, Shiga inhibitor)
O=C(Nc1cccc(C(=O)Nc2ccc(F)cc2F)c1)c1ccccc1	none
COc1ccccc1CNc1nc(-c2ccco2)nn1S(=O)(=O)c1ccc2ccccc2c1	Sm TGR inh inconclusive (no result: LmPK inhibitor, Cycloheximide cs, FBPA Giardia inh, Shiga inhibitor)
O=C(CSc1nnnn1C1CCCC1)c1ccc2c(c1)OCCO2	Cycloheximide cs 33, Sm TGR inh inconclusive
Cc1ccc(/C=N/Nc2nc3ccccc3[nH]2)s1	LmPK inhibitor inconclusive, Cycloheximide cs 45, Shiga inhibitor active
COc1cc(OC)cc(C(=O)Nc2ccc(Cn3ccnc3)cc2)c1	Cycloheximide cs 15
COc1ccc(-c2csc(Nc3ncccn3)n2)cc1C	Cycloheximide cs 31.0, Shiga inhibitor 47.9
O=C(N/N=C/c1ccc(N2CCOCC2)cc1)C1CC1	Shiga inhibitor 45
NC(=O)c1ccc2c(=O)n3c(-c4cccs4)csc3nc2c1	Cycloheximide cs 24.7, Shiga inhibitor 32.0
O=C(O)c1cc2ccccc2c(N=Nc2cccnc2)c1O	none
Cc1ccccc1OCc1nc(-c2ccc(NC(=O)c3cccs3)cc2)no1	Cycloheximide cs 50, Shiga inhibitor 154
CN(C)Cc1ccccc1CNC(=O)c1cccc(S(=O)(=O)Nc2ccc3c(c2)OCO3)c1	none (no result: LmPK inhibitor, Cycloheximide cs, FBPA Giardia inh, Sm TGR inh, Shiga inhibitor)
COc1ccc(CCNS(=O)(=O)c2ccc(Br)s2)cc1	Cycloheximide cs 29, Shiga inhibitor 39 (no result: FBPA Giardia inh)
Nc1ccc(-c2cc(N)n(-c3ccccc3)n2)cc1	none
COc1ccccc1C(=O)Oc1ccc2ccc(=O)oc2c1	none
